Most compounds without a hit are left out; they make up all but 3.1% or so of the library.
Caspase-7 inhib = caspase-7 (human) inhibition, allosteric or competitive; P55210; recombinant caspase-7, Ac-DEVD-AFC fluorescence rate; Potency, µM (titrated, usually from 57.5 µM), inactives show at the highest dose activity change, negative = inhibition, most hits filed as inhibitors; actives 0.02% (n = 75,000); AID 889; active = well fitted inhibition curve with a large enough effect in the main read-out, with a control signal flat, not every such curve was filed as active; inconclusive = small, poorly fitted or top-dose-only effect, or a change in a side signal; also: % of control where 0% means no effect
Luciferase inh = firefly luciferase inhibition. purified firefly luciferase, luminescence, 8 min. Potency, µM (series often up to 57.1 µM), inactives show at the highest dose activity change, negative = inhibition, hits mostly inhibitors. actives 2.2% (n = 72,000); also: % is scaled to controls: 0 for no effect and ±100 for the full control effect; nearly all actives have a fitted effect of over 40% in size
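Inhibition of light generation by firefly luciferase from ATP and luciferin was profiled with concentration-response curves per sample, ATP held at 10 uM within the enzyme's linear range. Plates were read by luminescence after an 8-minute ambient incubation.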
Caspase-1 inhib = caspase-1 (human) inhibition, allosteric or competitive; P29466; Caspase-1 enzyme, Ac-WEHD-AFC fluorogenic rate; Potency, µM (series often up to 57.5 µM), without a hit: at the highest dose activity change, negative = inhibition, hits mostly inhibitors; actives 0.03% (n = 75,000); AID 900;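 also: plate controls were vehicle for no effect and no substrate for full effect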
PK Bst = modulators of Bacillus stearothermophilus pyruvate kinase | purified pyruvate kinase, luminescence ATP production; ribose 5-phosphate activator present at AC10 | Potency, µM | actives 1.2% (n = 51,000) | AID 361; in the data active = potency below about 11 µM; inconclusive = mostly about 12 µM to 25 µM;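 the screen sought inhibitors and activators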;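 also: scaled between full activation by ribose 5 phosphate and full inhibition by luteolin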
GBA mod = modulators of human glucocerebrosidase. Potency, µM. actives 1.1% (n = 48,000). purified enzyme, resorufin glucoside fluorescence (screen aimed at inhibitors), 20 min. P04062; in the data active = potency below about 15 µM; inconclusive = mostly about 16 µM to 33 µM;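 also: the screen sought inhibitors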
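Compounds titrated against 0.2 nM normal enzyme, 30 uM resorufin beta-D-glucopyranoside substrate, citrate/phosphate buffer with taurocholate and tween-20, pH 5.9. Reaction ran 20 min at room temperature; fluorescence (Ex 548/Em 600) gave AC50.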
* hit, by the source's call; i = inactive; ? = inconclusive; . = not tested or not shown; [ ] = remark or other dose. Unless noted, calls follow the shape of the dose curve; as a rule, active = well fitted inhibition curve with a large enough effect; inconclusive = small, poorly fitted or top-dose-only effect; inactive = flat fitted curve, though single readings scatter. Potency is read from the fitted curve at half-maximal effect.

SMILES	Caspase-7 inhib	Luciferase inh	Caspase-1 inhib	PK Bst	GBA mod
Cc1ccc(S(=O)(=O)/C=C\C#N)cc1	3%	-7%	-1%	.	.
CCN(CC)c1ccc(NC(=O)c2ccc(Br)o2)cc1	-1%	10µM*	-3%	.	.
Cc1ccnc(Nc2nc(-c3c(C)nc4sccn34)cs2)c1	-2%	16µM*	-4%	11*	>77
Cc1ccc(Nc2nc(N)nc(CN3CCN(C)CC3)n2)cc1C	1%	4%	1%	>57	>77
Cc1ccc2cccc(NC(=O)c3ccc(Br)o3)c2n1	-1%	-3%	-2%	>57	?
O=C(c1cc(-c2ccc(Cl)cc2)on1)N1CCOCC1	-1%	13µM*	1%	.	>77
CC(C)OCCCNc1ncnc2c1cnn2-c1ccccc1	.	4µM*	.	8.9*	.
Nc1ccc(CCNc2ncnc3c2ncn3[C@@H]2O[C@@H](CO)[C@H](O)[C@@H]2O)cc1	1%	0%	4%	.	.
CCCN1Cc2cccc(C(=O)Nc3cc(OC)cc(OC)c3)c2C1=O	0%	-2%	3%	>57	.
CCc1ccc(NC(=O)c2cc(CC(C)C)on2)cc1	0%	-14%	0%	.	.
CN(C)CCN(Cc1ccccc1)S(=O)(=O)c1cccc2cccnc12	1%	2%	1%	.	.
C[C@@]12CC[C@@H]3[C@H](CCC4=CC(=O)CC[C@]43C)[C@@H]1CC[C@@H]2C(=O)COS(=O)(=O)c1ccc(Br)cc1	-2%[11.5 µM]	3%[11.4 µM]	2%[11.5 µM]	.	.
Clc1ccccc1-c1nc(-c2ccncc2)no1	0%[11.5 µM]	-24%[11.4 µM]	-1%[11.5 µM]	.	.
COCc1cc(=O)n2c(-c3ccc(C)cc3)n[nH]c2n1	-8%	13µM*	-6%	.	.
CCOc1ccc2nc(NC(=O)c3ccc(S(=O)(=O)N4CCOCC4)cc3)sc2c1	0%	0%	-1%	>57	>77
c1coc(CNc2nc(-c3ccncc3)cs2)c1	-1%	-20%	-2%	.	.
CCCCN(C(=O)NC(=O)Nc1nc2ccc(OC)cc2s1)S(C)(=O)=O	0%	20µM*	1%	i	>77
Cc1ccc(N2CC(C(=O)Nc3ccccn3)CC2=O)cc1 (centres undefined)	0%	1%	1%	>57	>77
CC(C)(C)OC=O	-1%	.	-3%	.	.
Brc1ccc(-c2nc(-c3ccccn3)no2)o1	-2%	3.2µM*	-1%	.	.
O=C(O)c1cc(-c2ccc(-c3ccccc3)cc2)nc2cc3ccccc3cc12	-1%[11.5 µM]	?	3%[11.5 µM]	.	.
COc1ccc(-c2csc(NCc3ccco3)n2)cc1	-2%	5µM*	-4%	4.6*	>77
COCCN1Cc2cccc(C(=O)Nc3ccc(C)c(C)c3)c2C1=O	0%	25µM*	-2%	.	>77
O=C(Nc1cccnc1)c1cn(-c2ccccc2)nc1-c1cccs1	1%	10µM*	-5%	10*	>77
COc1cc2nc(N3CC=[N+](C(=O)c4ccco4)CC3)nc(N)c2cc1OC	-1%	0%	1%	.	.
SMILES	Caspase-7 inhib	Luciferase inh	Caspase-1 inhib	PK Bst	GBA mod
O=C(Nc1ccccc1)N1CCCC(c2nc(-c3cccs3)no2)C1 (centres undefined)	6%	-4%	-1%	>57	0.71*
NNC(=O)[C@@H](O)[C@H](O)[C@H](O)CO	-2%[11.5 µM]	3%[11.4 µM]	-2%[11.5 µM]	.	.
CN(C)S(=O)(=O)c1ccc2nc(NC(=O)c3cccnc3)sc2c1	-13%	13µM*	-3%	i	>77
O=C(CCc1nc2ccccc2[nH]1)N1CCN(C(=O)c2ccco2)CC1	0%	3%	2%	.	.
Cc1cccc(-c2cc3nc4c(c(N5CCOCC5)n3n2)CCCC4)c1	-3%	16µM*	-3%	?	>77
CN(C)/C=C1\N=C(c2ccc3c(c2)OCO3)OC1=O	1%	-7%	-1%	.	.
O=NC1=C(c2c(O)[nH]c3ccccc23)CCCC1	2%	2%	-2%	.	.
O=C1c2cccc(O)c2C(=O)c2c(O[C@@H]3O[C@H](CO)[C@@H](O)[C@H](O)[C@@H]3O)cccc21	-3%[11.5 µM]	-6%[11.4 µM]	1%[11.5 µM]	.	.
Nc1ccc2oc(-c3ccccn3)nc2c1	-2%	20µM*	-6%	.	>77
O=C(CSc1nc2ccccc2[nH]1)c1ccc2c(c1)OCO2	1%	-12%	2%	>57	>77
c1ccc(Nc2nc(-c3cccs3)cs2)nc1	-2%	5µM*	0%	3.6*	>77
CCC(=O)Nc1cccc(NC(=O)c2cc3ccccc3o2)c1	0%	4µM*	2%	.	.
CC(C)Cc1cc(C(=O)Nc2cc(Cl)ccc2Cl)no1	-2%	2%	-2%	.	.
CSc1cccc(NC(=O)Nc2ccccc2)c1	1%	10µM*	0%	.	.
COc1cccc(C=NC=Nc2cccc(OC)c2)c1	-2%	0%	-2%	.	.
CC1(C)CC(=O)C(C(c2cccc(O)c2O)C2C(=O)CC(C)(C)CC2=O)C(=O)C1	-1%[11.5 µM]	1%[11.4 µM]	5%[11.5 µM]	.	.
C/C=C1\CC2C=CC1C2 (centres undefined)	0%	.	-3%	.	.
c1ccc(Nc2nc(-c3cccnc3)cs2)nc1	2%	4µM*	0%	?	>77
C[C@@]12C[C@H](O)[C@@H]3[C@H](CCC4=CC(=O)CC[C@]43C)[C@H]1CC[C@@H]2c1csc(N)n1	-3%[11.5 µM]	2%[11.4 µM]	1%[11.5 µM]	.	.
COc1ccc(-c2cn3ccccc3n2)cc1OC	0%	3.2µM*	-1%	6.5*	i
NS(=O)(=O)c1ccc(CCNC(=O)NC2(C(F)(F)F)Oc3ccccc3O2)cc1	1%	1%	0%	>57	14*
Cc1cc(=O)[nH]c(SCCOc2ccc(OC(C)C)cc2)n1	1%	16µM*	1%	.	>77
CC(C)C(=O)Nc1ccc(NC(=O)c2ccccn2)cn1	-2%	13µM*	2%	i	>77
O=C(Nc1cnc2ccccc2c1)N1CCOCC1	0%	-7%	-1%	>11	>77
c1ccc(CCNc2ncnc3c2cnn3-c2ccccc2)cc1	-1%	1%	1%	>57	>77
SMILES	Caspase-7 inhib	Luciferase inh	Caspase-1 inhib	PK Bst	GBA mod
CCOC(=O)c1ccc2nc(NC(=O)C(C)C)sc2c1	-8%	2%	-6%	.	.
CC[C@H](CN(C)C)C(=O)c1ccco1	1%[11.5 µM]	3%[11.4 µM]	5%[11.5 µM]	.	.
O=C(Nc1nc(-c2ccc3c(c2)OCO3)cs1)C1CC1	-8%	13µM*	-4%	.	.
O=C(Nc1cnc2ccccc2c1)N1CCCCC1	1%	10µM*	-3%	.	.
COc1ccc(-c2cc(CCCC(=O)NCCc3ccc(OC)cc3OC)no2)cc1	-4%	-10%	-2%	>57	>77
Cc1ccccc1-c1ccc(C=Nc2c(C)n(C)n(-c3ccccc3)c2=O)o1	-8%	16µM*	-4%	i	>77
O=C(CSc1nnc(SCc2ccc(Cl)cc2)s1)N1CCN(C(=O)c2ccco2)CC1	-1%	4µM*	0%	.	>77
O=C(/C=C\Nc1cccc(F)c1)c1ccc2c(c1)OCO2	-26%	0.4µM*	?	.	.
O=C(COC(=O)CCC(=O)c1ccc2c(c1)OCCO2)NCc1ccc2c(c1)OCO2	2%[0.00368 µM]	25µM*	-1%	.	>77
Cc1nc(N2CCC(C)CC2)c2oc3ccccc3c2n1	-2%	2%	-2%	.	>77
Cc1ccc(-c2nc3ccccc3[nH]2)s1	-8%	5µM*	-8%	.	.
CCOC(=O)c1cnc2c(-c3ccccc3)cnn2c1N	1%	2.5µM*	0%	2.3*	>77
CCOc1ccc(-n2c(-c3ccco3)n[nH]c2=S)cc1	-1%	-7%	-3%	9.4*	>77
